TDP43 rescue = TDP-43 toxicity inhibition in yeast | TDP-43 expressing yeast growth rescue, BacTiter-Glo, 24 h | Potency, µM (highest dose often 46.1 µM), for the others: at the highest dose growth rescue (activation), usual class: activators | AID 652104 | 410,000 tested, 1.8% active; also: potency is read from the fitted curve at half-maximal effect; % of control where 0% means no effect; nearly all actives have a fitted effect of over 50% in size
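Growth rescue of TDP-43-toxic yeast measured as ATP luminescence (BacTiter-Glo). Cells grown to mid-log in raffinose, induced in galactose at OD600=0.02, exposed to compound 24 hr at 30 deg C.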
CCT chaperon mod = cytosolic chaperonin activity modulation | activity change, % (no concentration beside the values), hits read low | purified chaperonin ATPase assay, HTRF ADP detection, 30 min | AID 651819 | 360,000 tested, 0.3% active; in the data active = activity change below about -30%; also: % is scaled to controls: 0 for no effect and ±100 for the full control effect
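We incubate TRiC, 40 or 20 nM final, with library compounds at 76 uM and 10 uM ATP for 30 min at 37 °C. ADP formed is detected with Transcreener HTRF reagents after 30 min at room temperature.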
Apoferritin bind = binds horse apoferritin like a general anesthetic. apoferritin/1-aminoanthracene competitive binding, fluorescence. 350,000 tested, 0.074% active. P02791. AID 485281. Potency, µM (highest dose often 77.5 µM), inactives show top-dose activity change, negative = displacement, most hits filed as inhibitors; also: potency is read from the fitted curve at half-maximal effect; % is scaled to controls: 0 for no effect and ±100 for the full control effect; nearly all actives have a fitted effect of over 20% in size
Target sequence (P02791 2-175 limits assumed): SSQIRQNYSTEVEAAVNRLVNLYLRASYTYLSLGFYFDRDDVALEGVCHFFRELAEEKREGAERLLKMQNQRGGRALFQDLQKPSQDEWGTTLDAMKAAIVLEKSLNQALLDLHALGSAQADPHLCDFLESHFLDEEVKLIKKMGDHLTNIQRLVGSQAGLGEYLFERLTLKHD
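In PBS, apoferritin at 10 uM is loaded with 1-AMA from a 50% saturated solution. After 10 min of compound exposure at ambient temperature, reduced 535 nm fluorescence indicates probe displacement.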
Mito fusion yeast = mitochondrial division inhibition or fusion activation; S. cerevisiae fusion-defective mutant growth rescue, CellTiterGlo 48 h; Potency, µM (doses to about 46.1 µM), inactives show top-dose growth rescue (activation), most hits filed as activators; 320,000 tested, 0.23% active; AID 485298; also: potency is read from the fitted curve at half-maximal effect; % of control where 0% means no effect; nearly all actives have a fitted effect of over 45% in size
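S. cerevisiae fusion-defective temperature-sensitive mutants (e.g. fzo1-1, mgm1-5) grown 48 h at 37C in YPEG (ethanol/glycerol non-fermentable) medium with 23 nl compound per well; growth rescue read as CellTiterGlo luminescence.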
Akt phos inh = Akt phosphorylation inhibition; Neuro2A IGF-stimulated pAkt S473 HTRF, 20 min; hits give low values; activity change, % for hits at 50 µM; 360,000 tested, 0.32% active; in the data active = activity change below about -80%; inconclusive = mostly about -51% to -80%; also: % is scaled to controls: 0 for no effect and ±100 for the full control effect
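Neuro2A cells (4,500/well, DMEM with 0.5% FBS) were treated with compound at a single 50 µM final concentration, stimulated with 6 nM IGF for 20 min at 37 °C, and lysed. Phospho-Akt Ser473 was read by HTRF as 665/615 ratio ×10^4.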
aSyn yeast inh = inhibitors of alpha-synuclein toxicity in yeast; Yeast expressing alpha-synuclein, growth rescue, BacTiter-Glo, 24 h; Potency, µM (titrated, usually from 46.1 µM), for the others: at the highest dose growth rescue (activation), most hits filed as activators; 370,000 tested, 0.14% active; AID 652106; also: potency is read from the fitted curve at half-maximal effect; % of control where 0% means no effect; nearly all actives have a fitted effect of over 65% in size
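Screening used galactose-induced yeast with toxic alpha-synuclein levels, exposed to compound for 24 hr at 30 deg C. Cell growth, read with BacTiter-Glo luminescence, gave the measured signal.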
Numbers without * were called inactive; i = inactive; u = inconclusive; x = no result given; [ ] = dose if it differs, or a comment. Sampled rows, rich in hits. Any-hit rate of the full collection: about 2.5%. Unless noted, calls follow the shape of the dose curve; as a rule, active = well fitted curve in the direction sought with a large enough effect; inconclusive = small, poorly fitted or top-dose-only effect, or another doubt; inactive = no such curve, though single readings can be large; an effect the other way counts as inactive or inconclusive.

SMILES | TDP43 rescue | CCT chaperon mod | Apoferritin bind | Mito fusion yeast | Akt phos inh | aSyn yeast inh
Cc1nc(C)c(-c2csc(NCc3ccccc3)n2)s1 | 20µM* | -10 | u | u | i | -2%
CCn1c(CNC(=O)c2ccc(OC)cc2)nnc1SCC(=O)c1ccccc1 | 12% | -45* | 1% | 11% | i | -1%
Cn1c(=O)c2c(nc(NCC(O)CO)n2CCc2ccccc2)n(C)c1=O (stereo not drawn) | -6% | -2 | -13% | 0% | i | -1%
Cc1cccc(N2CCN(C(=O)c3c(C)oc4ncnc(N5CCOCC5)c34)CC2)c1C | 20µM* | x | 1% | x | x | x
C=CCNC(=O)/C(C#N)=C/c1cc(Br)ccc1OC | 11µM* | -3 | -13% | -4% | i | -1%
O=C(COC(=O)/C=C/c1ccco1)NCc1ccc(Cl)cc1 | 10µM* | 2 | x | -2% | i | 5%
COc1ccc(Cn2nnnc2C(c2ccccc2)N2CCN(c3ccccc3)CC2)cc1 (stereo not drawn) | x | x | x | x | x | 4%
C=C1C=C(C(F)F)n2ncc(C(=O)N3CCN(c4ccccn4)CC3)c2N1 | x | x | x | x | x | -5%
CCOc1ccc(NC(=O)c2cc(S(=O)(=O)N3CCc4ccccc43)ccc2F)cc1 | 6% | x | -13% | x | x | x
COc1ccc(C=NN=C2c3ccccc3-c3ccccc32)cc1O | 18µM* | 2 | x | x | i | 1%
Cn1c(CSc2nc3ccccc3s2)nnc1SCC(=O)NCCCN1CCOCC1 | -6% | 0 | -2% | -3% | -136%* | -2%
CCC(C)NC(=O)c1sc2nc(C)c(C(=O)Nc3ccc(Cl)cc3)c(-c3ccc(Br)cc3)c2c1N (stereo not drawn) | 6% | x | 32% | x | x | x
COc1ccc(NC(=O)c2sccc2OS(=O)(=O)N(C)C)cc1 | -8% | 2 | -11% | -1% | i | 2%
CCOC(=O)c1ccc2nc(NC(=O)C(C)C)sc2c1 | 10µM* | -3 | -3% | 15% | i | -6%
CCOC(=O)C1Nc2ccc(OC(F)(F)F)cc2C2C=CCC12 (stereo not drawn) | -17% | 1 | x | x | i | -11%
CCCCc1nnc(SCc2cc(=O)c3cc(F)ccc3[nH]2)n1C | 14% | x | -7% | x | x | x
N#Cc1nc(Cc2cccc3ccccc23)oc1NCc1ccc(F)cc1 | 18% | -1 | -1% | 26% | -108%* | 11%
COc1ccc(-c2cc(C(=O)OC3CCOC3=O)c3ccccc3n2)cc1 (stereo not drawn) | 16µM* | -3 | -13% | 0% | i | -5%
CCCCNC(=O)Cc1coc2ccc3ccccc3c12 | 0% | -2 | -17% | -2% | -110%* | 2%
CCOC(=O)c1ccc(NC(=O)CSc2c3c(nc4cc(Cl)ccc24)CCCC3)cc1 | 16µM* | x | -1% | x | x | x
Cc1nc2nc(SCC(=O)Nc3ccccc3Cl)nn2c(C)c1Cc1ccccc1 | u | x | -12% | x | x | x
O=C(NCCNc1ccc([N+](=O)[O-])cc1C(F)(F)F)c1ccccc1F | 20µM* | -1 | u | -5% | i | 15%
Cc1ccc(-c2nc3ccccc3o2)cc1NC(=O)C(C)Oc1ccccc1 (stereo not drawn) | x | x | x | x | x | -11%
C=C1C=C(C(F)(F)F)n2ncc(C(=O)NCc3ccc(F)cc3)c2N1 | x | x | x | x | x | -6%
COc1ccccc1NC(=O)COC(=O)c1c(C)nn(-c2ccccc2)c1C | 18µM* | -13 | x | 10% | i | -2%
COc1ccccc1CCNC(=O)c1ccc(-c2nc(CSc3ccc(C)cc3)c(C)o2)cc1 | -14% | x | 5% | x | x | x
Cn1nccc1C(=O)Nc1ccc2c(c1)OCO2 | 17% | -55* | -6% | -4% | i | -4%
COc1ccccc1CNC(=O)Cn1c(=O)oc2cc(S(=O)(=O)N3CCC(C)CC3)ccc21 | -9% | x | -21% | x | x | x
